Laboratory results reported in PubChem BioAssay (NCI).
Compounds without any hit were thinned out: in the full panel of roughly 83,000, 20% have a hit.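 Single-concentration screen, 48 h exposure, 96-well plates. Endpoint: percent growth. Below 10 = active.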 Active and inactive are the calls of the source.

Legend:
Assay in all cases: NCI-60 one-dose screen, 48 h (100 = growth as untreated, 0 = no growth, -100 = all killed)
Settings in all cases: 10 µM unless noted
[1] = system: RPMI-8226 leukemia
[2] = system: OVCAR-8 ovarian
[3] = system: OVCAR-5 ovarian
[4] = system: OVCAR-4 ovarian
[5] = system: SK-OV-3 ovarian
[6] = system: IGROV1 ovarian
[7] = system: OVCAR-3 ovarian
[8] = system: HS 578T breast
[9] = system: NCI/ADR-RES ovarian
[10] = system: T-47D breast
[11] = system: BT-549 breast
[12] = system: MDA-MB-435 melanoma
[13] = system: MCF7 breast
[14] = system: HCT-116 colon
[15] = system: HCC-2998 colon
[16] = system: KM12 colon
[17] = system: SW-620 colon

Measured: growth

CNC(=O)c1cccc(Cn2nc(C)c(NC(=O)c3ccc(COc4ccc(C(F)(F)F)cc4C)cc3)c2C)c1
inactive: [1] 27.3% | [2] 33.9% | [3] 100% | [4] 29.6% | [5] 70.9% | [6] 63.8% | [7] 34% | [8] 84.9% | [9] 35.4% | [11] 19.7% | [12] 36.2% | [13] 21.7% | [14] 29.2% | [15] 68.5% | [16] 61.7%
active: [10] 6.16%

COc1cc(CC(=O)n2ncc3ccc(N)cc32)cc(OC)c1OC
inactive: [1] 100% | [2] 104% | [3] 91.9% | [4] 88.4% | [5] 95.6% | [6] 90.7% | [7] 108% | [8] 103% | [9] 90.1% | [10] 76.2% | [11] 91.3% | [12] 65.3% | [17] 104% | [13] 87.5% | [14] 97.3% | [15] 105% | [16] 82.6%

CC(C)=CCC[C@](C)(O)[C@H]1CC[C@]2(C)[C@@H]1CC[C@@H]1[C@@]3(C)C/C(=C/c4ccccc4)C(=O)C(C)(C)[C@@H]3CC[C@]12C
inactive: [1] 79.3% | [2] 93.4% | [3] 102% | [4] 89.2% | [5] 97.8% | [6] 101% | [7] 103% | [8] 91.3% | [9] 100% | [10] 87.4% | [11] 100% | [12] 90.3% | [17] 80.4% | [13] 94.6% | [14] 85.1% | [15] 98.8% | [16] 90%

O=C(/C(=C\c1ccc([N+](=O)[O-])cc1)S(=O)Cc1ccc(F)cc1)c1ccc(F)cc1 (stereo not drawn)
inactive: [2] 29.3% | [3] 40.4% | [4] 45% | [5] 103% | [7] 18.1% | [8] 40.9% | [9] 20.7% | [10] 10.3% | [11] 74.6% | [12] 53.7% | [13] 16.4% | [15] 45.9% | [16] 43.4%
active: [1] -37.6% | [6] -19.1% | [17] -33.5% | [14] -20.5%

Cc1nn(-c2ccccc2)c(Oc2c(Cl)cccc2Cl)c1/C=N/N=c1\sc2ccccc2n1C
inactive: [1] 36.6% | [2] 45.8% | [3] 58.5% | [4] 81.8% | [5] 70.6% | [6] 53.6% | [7] 49.9% | [8] 73.2% | [9] 56.1% | [10] 47.2% | [11] 63.6% | [12] 64.6% | [13] 45.5% | [14] 30.1% | [15] 71.4% | [16] 44.3%

CCCCN1C=CCN(CCCC)C1
inactive: [1] 37.9% | [2] 44.2% | [3] 82.7% | [4] 42.6% | [5] 84.2% | [6] 46.4% | [7] 13.1% | [8] 88.9% | [11] 56.9% | [17] 73.4% | [13] 32.5% | [14] 34% | [15] 46.2%
active: [10] 6.14% | [12] 6.59%

C[C@H](c1nc2ccc(N)cc2[nH]1)[C@H]1CC[C@H]2[C@@H]3CCC4=CC(=O)CC[C@]4(C)[C@H]3CC[C@]12C
inactive: [1] 64.5% | [2] 91.4% | [3] 102% | [4] 88.1% | [5] 91.2% | [6] 85.1% | [7] 91.5% | [8] 87.3% | [10] 77.8% | [11] 70% | [12] 95.7% | [17] 102% | [13] 67.9% | [14] 74.6% | [15] 93.5% | [16] 91.8%

CCCCC/C=C/C(C)=C/C1CC(C)C/C=C/CCC(O)C(OC(N)=O)CCC(C)CC(O)C(C)C(=O)O1 (stereo not drawn)
inactive: [1] 56.3% | [2] 98.5% | [3] 102% | [4] 107% | [5] 111% | [6] 87.3% | [7] 129% | [8] 94% | [9] 96% | [10] 91.6% | [11] 120% | [12] 50.6% | [17] 103% | [13] 86.5% | [14] 94.1% | [15] 52.3% | [16] 102%

C=C(C)[C@@H]1CC[C@]2(C(=O)N[C@@H](Cc3ccccc3)C(=O)OC)CC[C@]3(C)[C@H](CC[C@@H]4[C@@]5(C)CCC(=O)C(C)(C)[C@@H]5CC[C@]43C)[C@@H]12
inactive: [1] 85.2% | [2] 100% | [3] 97.9% | [4] 73.5% | [5] 98.8% | [6] 88.7% | [7] 72.7% | [8] 96.4% | [9] 99.1% | [10] 64.8% | [11] 105% | [12] 90.6% | [17] 95.4% | [13] 84.6% | [14] 68.4% | [15] 98.2% | [16] 75.2%

CN(CCN(C)c1ccc(C(=N)N)cc1)c1ccc(C(=N)N)cc1
inactive: [1] 46.8% | [2] 107% | [3] 90.9% | [4] 98% | [5] 140% | [6] 26% | [7] 87.9% | [8] 108% | [9] 104% | [10] 163% | [11] 86% | [12] 90.5% | [13] 108% | [14] 104% | [15] 97% | [16] 91.3%

CC(=O)Nc1ccc(-n2cnc3cc(-c4ccc(OCCN5CCCCC5)cc4)ccc32)cc1
active: [17] -29% | [14] -51.2%
inactive: [1] 54% | [2] 87.1% | [3] 104% | [4] 82.6% | [5] 139% | [6] 97.4% | [7] 98.4% | [8] 95.3% | [9] 97.2% | [10] 107% | [11] 99.4% | [12] 102% | [13] 70.6% | [15] 119% | [16] 29%

CC(C)c1ccc(Nc2ccc3c(OCCCN4CCN(C)CC4)cccc3n2)cc1
inactive: [2] 88.7% | [3] 81.2% | [4] 74.2% | [5] 99.9% | [6] 83.1% | [7] 79.4% | [8] 77% | [9] 82% | [10] 68.9% | [11] 79.6% | [12] 22.6% | [13] 18.2% | [14] 18.6% | [15] 64.7% | [16] 39.3%
active: [1] 2.88% | [17] 4.69%

CC1(C)NCCC[C@]2(C)[C@H]3CC[C@@H]4[C@H]5[C@H](C(=O)/C=C/c6ccco6)CC[C@]5(CO)CC[C@@]4(C)[C@]3(C)CC[C@@H]12
inactive: [1] 44.2% | [2] 95.2% | [3] 101% | [4] 79.9% | [5] 93.1% | [6] 89.5% | [7] 92.6% | [8] 86.8% | [9] 95.2% | [10] 75.7% | [11] 89.1% | [12] 66.7% | [17] 69.7% | [13] 46.6% | [14] 33.7% | [15] 91.4% | [16] 82.9%

NC(=NCc1ccccc1)C(N=Nc1ccccc1)C(=O)NCc1ccccc1 (stereo not drawn)
inactive: [1] 90.9% | [2] 31.1% | [3] 100% | [4] 76.5% | [5] 95.6% | [6] 81.5% | [7] 88.8% | [8] 64% | [9] 50.2% | [10] 84.6% | [11] 114% | [12] 81.4% | [13] 69.4% | [14] 15.8% | [15] 74.7% | [16] 34.6%

O=S(=O)(NCCNc1nccc(-c2c(-c3cccc(O)c3)nc3occn23)n1)c1ccccc1
inactive: [1] 92.8% | [2] 79.8% | [3] 117% | [4] 123% | [5] 97.2% | [6] 47.8% | [7] 97.9% | [8] 91.8% | [9] 112% | [10] 74% | [11] 96% | [12] 28.5% | [17] 103% | [13] 49.4% | [14] 53.8% | [15] 113% | [16] 83.3%

CC(c1ccccc1)C(C(=O)c1ccccc1)c1ccccc1 (stereo not drawn)
inactive: [1] 107% | [2] 63.7% | [3] 101% | [4] 96% | [5] 101% | [6] 99.5% | [7] 110% | [8] 91.2% | [9] 80.3% | [10] 91.5% | [11] 101% | [12] 110% | [17] 97.7% | [13] 98% | [14] 74.5% | [15] 93.4% | [16] 104%

O=C(CSc1nc2ccccc2[nH]1)NCc1ccccc1
inactive: [1] 101% | [2] 104% | [3] 95.4% | [4] 97.6% | [5] 101% | [6] 102% | [7] 105% | [8] 97.9% | [9] 102% | [10] 92% | [11] 105% | [12] 95.8% | [13] 95.5% | [14] 107% | [15] 102% | [16] 105%

O=C1Nc2cc(Cl)ccc2/C1=C\c1c(-c2ccc(F)cc2)nc2ccccn12
inactive: [1] 45.8% | [2] 34.5% | [3] 43.2% | [6] 14% | [10] 24.2% | [11] 21.6% | [15] 31.5%
active: [4] -2.19% | [5] -26.3% | [7] -58.3% | [8] -4.87% | [9] -27.6% | [12] -55% | [17] 9.82% | [13] 2.1% | [14] -80.1% | [16] -1.1%
